Results on four compounds are retold here after PubChem BioAssay.

SMILES strings stand for the structures. “And” between values parts separate entries of the source, which are not always exact repeats. Equal entries are not always repeated. The source made the active and inactive calls. Unless noted, no stated cut-off is given here; in the data, active means inhibition above about 80%; inactive means the rest.

A short description of one test: growth inhibition, single agent or in combination, cell-based, chromothripsis tumors, cisplatin or BGB combos (AID 1671449).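 Further: cells exposed for 96 hours; 0% = vehicle DMSO and 100% = killing by high DMSO.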 Conditions: LFS_MB_P medulloblastoma cells, measured here: combination with BGB IC20, at 0.005 µM.
For the compound `CCCCCCNC(=O)n1cc(F)c(=O)[nH]c1=O`, the inhibition was -12% and -29.3%.
Same read-out and setting: to `CCn1cc(C(=O)O)c(=O)c2cc(F)c(N3CCN(C)CC3)cc21` belongs 13.2% and 24%.
Same read-out and setting: to `Cn1cnc([N+](=O)[O-])c1Sc1ncnc2nc[nH]c12` belongs -29.8% and -1.49%; to `O=c1[nH]cc(F)c(=O)[nH]1`, 0.419%.

The test is the same for the next values; noted with them: LFS_MB_P medulloblastoma cells, measured here: combination with BGB IC40, at 0.005 µM.
Take `CCCCCCNC(=O)n1cc(F)c(=O)[nH]c1=O`: the inhibition was -26.4% and -7.28%.
Still for that read-out and setting: the result for `CCn1cc(C(=O)O)c(=O)c2cc(F)c(N3CCN(C)CC3)cc21` reads -32.6% and 8.85%; that for `Cn1cnc([N+](=O)[O-])c1Sc1ncnc2nc[nH]c12`, -7.88% and -5.24%.
On to `O=c1[nH]cc(F)c(=O)[nH]1`, for which the inhibition is -26%.

Still in this test, the particulars now being: LFS_MB_P medulloblastoma cells, measured here: combination with BGB IC40, at 0.05 µM.
`CCCCCCNC(=O)n1cc(F)c(=O)[nH]c1=O`: the inhibition is -34.3% and -13.5%.
On the same count and under the same terms, the result for `CCn1cc(C(=O)O)c(=O)c2cc(F)c(N3CCN(C)CC3)cc21` reads 12.2% and 6.61%; that for `Cn1cnc([N+](=O)[O-])c1Sc1ncnc2nc[nH]c12`, -1.05% and 8.34%; that for `O=c1[nH]cc(F)c(=O)[nH]1`, -17%.

Still in this test, the particulars now being: LFS_MB_P medulloblastoma cells, measured here: combination with cisplatin, at 0.5 µM, stronger effect = higher value.
`CCCCCCNC(=O)n1cc(F)c(=O)[nH]c1=O`: the inhibition was -48.8% and -55.1%.
With `CCn1cc(C(=O)O)c(=O)c2cc(F)c(N3CCN(C)CC3)cc21`, the inhibition is -21.7% and -50.8%.
In the case of `Cn1cnc([N+](=O)[O-])c1Sc1ncnc2nc[nH]c12`, the inhibition was -41.8% and -13.7%.
With `O=c1[nH]cc(F)c(=O)[nH]1`, the inhibition was determined as 59.2%.

Staying with this test, now noted: LFS_MB_P medulloblastoma cells, measured here: combination with cisplatin, at 5 µM, stronger effect = higher value.
As for `CCCCCCNC(=O)n1cc(F)c(=O)[nH]c1=O`, the inhibition is -34.6% and -25%.
The same measure, in the same setting: the result for `CCn1cc(C(=O)O)c(=O)c2cc(F)c(N3CCN(C)CC3)cc21` reads -2.03% and -14%; that for `Cn1cnc([N+](=O)[O-])c1Sc1ncnc2nc[nH]c12`, -15% and -14.9%.
On the same count and under the same terms, the result for `O=c1[nH]cc(F)c(=O)[nH]1` reads -27.9%.

The nature of a further test: growth inhibition, single agent and combos, cell-based, chromothripsis tumors, cisplatin or BGB combos (AID 1671450).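 Further: cells exposed to compound for four days; 0% = vehicle DMSO and 100% = cell killing by high DMSO.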 As to conditions: HDN33 neuroblastoma cells, BGB combo, at 5 µM, stronger effect = higher value.
Regarding `CCCCCCNC(=O)n1cc(F)c(=O)[nH]c1=O`, the inhibition was 41.9% and 91.3%.
On the same count and under the same terms, to `CCn1cc(C(=O)O)c(=O)c2cc(F)c(N3CCN(C)CC3)cc21` belongs -18.6% and 9.99%.
With `Cn1cnc([N+](=O)[O-])c1Sc1ncnc2nc[nH]c12`, the inhibition is 27% and -4.71%.
As for `O=c1[nH]cc(F)c(=O)[nH]1`, the inhibition came out at 30.6%.

The test is the same for the next values; noted with them: HDN33 neuroblastoma cells, at 0.5 µM, stronger effect = higher value.
As to `CCCCCCNC(=O)n1cc(F)c(=O)[nH]c1=O`, the inhibition was -22% (inactive) and -3.86% (inactive).
Still for that read-out and setting: the result for `CCn1cc(C(=O)O)c(=O)c2cc(F)c(N3CCN(C)CC3)cc21` reads -25.3% (inactive) and 3.48% (inactive).
The same measure, in the same setting: to `Cn1cnc([N+](=O)[O-])c1Sc1ncnc2nc[nH]c12` belongs 9.11% (inactive) and 3.47% (inactive); to `O=c1[nH]cc(F)c(=O)[nH]1`, 16.5% (inactive).

Staying with this test, now noted: HDN33 neuroblastoma cells, cisplatin combo, at 5 µM, stronger effect = higher value.
Take `CCCCCCNC(=O)n1cc(F)c(=O)[nH]c1=O`: the inhibition was 46.1% and 36.7%.
Take `CCn1cc(C(=O)O)c(=O)c2cc(F)c(N3CCN(C)CC3)cc21`: the inhibition was -42% and 24.3%.
As for `Cn1cnc([N+](=O)[O-])c1Sc1ncnc2nc[nH]c12`, the inhibition is 18.8% and 16.9%.
On to `O=c1[nH]cc(F)c(=O)[nH]1`, for which the inhibition is 40.1%.

Still in this test, the particulars now being: HDN33 neuroblastoma cells, measured here: with BGB IC20 combination, at 0.5 µM, stronger effect = higher value.
With `CCCCCCNC(=O)n1cc(F)c(=O)[nH]c1=O`, the inhibition is -20.7% and 5.65%.
The same measure, in the same setting: the result for `CCn1cc(C(=O)O)c(=O)c2cc(F)c(N3CCN(C)CC3)cc21` reads -16.6% and 0.157%; that for `Cn1cnc([N+](=O)[O-])c1Sc1ncnc2nc[nH]c12`, 3.66% and -16.5%; that for `O=c1[nH]cc(F)c(=O)[nH]1`, -26.4%.

Staying with this test, now noted: HDN33 neuroblastoma cells, measured here: with cisplatin IC20 combination, at 0.5 µM, stronger effect = higher value.
As for `CCCCCCNC(=O)n1cc(F)c(=O)[nH]c1=O`, the inhibition is -11.9% and -1.01%.
Take `CCn1cc(C(=O)O)c(=O)c2cc(F)c(N3CCN(C)CC3)cc21`: the inhibition was -28.5% and 3.55%.
The same measure, in the same setting: the result for `Cn1cnc([N+](=O)[O-])c1Sc1ncnc2nc[nH]c12` reads 5.32% and -7.32%; that for `O=c1[nH]cc(F)c(=O)[nH]1`, 0.453%.

The same test, now with this note: HDN33 neuroblastoma cells, single agent, at 5 µM, stronger effect = higher value.
On to `CCCCCCNC(=O)n1cc(F)c(=O)[nH]c1=O`, for which the inhibition is 90.7% and 52%.
Same read-out and setting: to `CCn1cc(C(=O)O)c(=O)c2cc(F)c(N3CCN(C)CC3)cc21` belongs -19.9% and 6.42%.
On the same count and under the same terms, to `Cn1cnc([N+](=O)[O-])c1Sc1ncnc2nc[nH]c12` belongs 55.4% and 48.5%; to `O=c1[nH]cc(F)c(=O)[nH]1`, 42.5%.

Another test is described as follows: growth inhibition, single agents and combos, ICB984, cell-based, cisplatin or BGB combos, synergistic combos for chromothripsis tumors (AID 1671451; call rule not given here;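 further: cells exposed for 96 hours before readout; 0% = vehicle DMSO and 100% = killing by high DMSO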). Conditions: ICB984 medulloblastoma cells, drug combinations, BGB IC20 combo, at 0.005 µM, stronger effect = higher value.
On to `CCCCCCNC(=O)n1cc(F)c(=O)[nH]c1=O`, for which the inhibition was -17.4% and -9.29%.
Take `CCn1cc(C(=O)O)c(=O)c2cc(F)c(N3CCN(C)CC3)cc21`: the inhibition was -18.1% and 6.69%.
As for `Cn1cnc([N+](=O)[O-])c1Sc1ncnc2nc[nH]c12`, the inhibition is -7.33% and 0.138%.
The same measure, in the same setting: the result for `O=c1[nH]cc(F)c(=O)[nH]1` reads -34.1%.

The same test, now with this note: ICB984 medulloblastoma cells, drug combinations, BGB IC40 combo, at 0.005 µM, stronger effect = higher value.
With `CCCCCCNC(=O)n1cc(F)c(=O)[nH]c1=O`, the inhibition is -22.5% and -2.82%.
As for `CCn1cc(C(=O)O)c(=O)c2cc(F)c(N3CCN(C)CC3)cc21`, the inhibition is -42.4% and -0.345%.
Same read-out and setting: to `Cn1cnc([N+](=O)[O-])c1Sc1ncnc2nc[nH]c12` belongs -44% and -68.5%.
Same read-out and setting: to `O=c1[nH]cc(F)c(=O)[nH]1` belongs -27.4%.

Still in this test, the particulars now being: ICB984 medulloblastoma cells, drug combinations, BGB IC40 combo, at 0.05 µM, stronger effect = higher value.
As to `CCCCCCNC(=O)n1cc(F)c(=O)[nH]c1=O`, the inhibition is -29.3% and 7.79%.
The same measure, in the same setting: the result for `CCn1cc(C(=O)O)c(=O)c2cc(F)c(N3CCN(C)CC3)cc21` reads -41% and 23.4%.
Consider `Cn1cnc([N+](=O)[O-])c1Sc1ncnc2nc[nH]c12`, for which the inhibition is -15.3% and -11.2%.
As to `O=c1[nH]cc(F)c(=O)[nH]1`, the inhibition amounted to 5.15%.

The test is the same for the next values; noted with them: ICB984 medulloblastoma cells, drug combinations, at 0.5 µM, stronger effect = higher value.
`CCCCCCNC(=O)n1cc(F)c(=O)[nH]c1=O`: the inhibition is -42.7% (inactive) and -3.92% (inactive).
Turning to `CCn1cc(C(=O)O)c(=O)c2cc(F)c(N3CCN(C)CC3)cc21`, the inhibition was -41.8% (inactive) and -20.7% (inactive).
Still for that read-out and setting: the result for `Cn1cnc([N+](=O)[O-])c1Sc1ncnc2nc[nH]c12` reads -19.6% (inactive) and -22.9% (inactive).
Still for that read-out and setting: to `O=c1[nH]cc(F)c(=O)[nH]1` belongs 0.32% (inactive).

Still in this test, the particulars now being: ICB984 medulloblastoma cells, drug combinations, cisplatin combo, at 0.05 µM, stronger effect = higher value.
As to `CCCCCCNC(=O)n1cc(F)c(=O)[nH]c1=O`, the inhibition was -33.9% and 7.79%.
Same read-out and setting: the result for `CCn1cc(C(=O)O)c(=O)c2cc(F)c(N3CCN(C)CC3)cc21` reads -41% and 21.2%.
The same measure, in the same setting: the result for `Cn1cnc([N+](=O)[O-])c1Sc1ncnc2nc[nH]c12` reads -15.3% and -15.6%; that for `O=c1[nH]cc(F)c(=O)[nH]1`, 5.15%.
